Results filed as inconclusive are left out. Unmarked numbers belong to inactive results. Calls of active or inactive are those of the source. The call rests on the fitted dose curve; in most records, active means well fitted inhibition curve with a large enough effect; inconclusive means small, poorly fitted or top-dose-only effect, or effect the other way; inactive means flat fitted curve, though single readings scatter.

40 compounds from PubChem BioAssay AID493170 (National Center for Advancing Translational Sciences (NCATS), 2011) can be followed below.
On the % scale 0 is the no-effect control and ±100 the full control effect; potency means the concentration at half of the fitted maximal effect.

Ubiquitin carboxyl-terminal hydrolase 2 (Homo sapiens), sequence (O75604 whole entry, looked up): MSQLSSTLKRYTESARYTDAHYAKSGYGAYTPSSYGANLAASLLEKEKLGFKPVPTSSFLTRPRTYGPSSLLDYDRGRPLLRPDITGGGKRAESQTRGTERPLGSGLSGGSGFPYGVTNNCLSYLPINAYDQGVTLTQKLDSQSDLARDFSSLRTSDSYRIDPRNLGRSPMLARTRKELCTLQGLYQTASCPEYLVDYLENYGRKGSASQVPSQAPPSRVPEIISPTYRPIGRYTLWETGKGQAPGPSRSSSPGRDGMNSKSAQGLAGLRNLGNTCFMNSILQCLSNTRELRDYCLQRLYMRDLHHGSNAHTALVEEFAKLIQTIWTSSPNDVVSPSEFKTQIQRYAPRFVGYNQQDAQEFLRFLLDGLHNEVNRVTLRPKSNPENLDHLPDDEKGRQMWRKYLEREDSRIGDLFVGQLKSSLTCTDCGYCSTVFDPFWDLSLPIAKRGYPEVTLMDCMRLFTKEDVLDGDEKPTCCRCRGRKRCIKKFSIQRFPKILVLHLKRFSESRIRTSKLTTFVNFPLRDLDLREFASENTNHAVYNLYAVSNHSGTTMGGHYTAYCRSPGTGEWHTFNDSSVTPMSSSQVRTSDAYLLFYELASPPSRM

The experiment concerns the target Ubiquitin carboxyl-terminal hydrolase 2 (Homo sapiens) (UniProt O75604). As to the kind of experiment: Ub-rhodamine 110 based assay for inhibitors Ubiquitin-specific Protease USP2a. Further: nearly all actives have a fitted effect of over 50% in size. The settings on record: USP2a Ub-rhodamine110 cleavage, fluorescence; series mostly up to 38.3 µM; activity change, negative = inhibition: at the top concentration. From the text: NIH Molecular Libraries Probe Centers Network [MLPCN] NIH Chemical Genomics Center [NCGC] MLPCN Grant: XO1-MH079852-01 PI Name: Nicholson, Ben. Progenra Inc, Malvern, PA NCGC Assay Overview: Homeostasis of cellular proteins is maintained through a combination of synthesis and degradation. The pathway that accounts for the majority of protein degradation is the ubiquitin-proteasomal pathway. Ubiquitin (Ub) is highly conserved in all cells and the generation of a multi-Ub chain typically targets proteins for degradation by the proteasome. However, ubiquitination is highly reversible and dynamic. Deubiquitination, the reverse process, is catalyzed through the action of enzymes referred to as isopeptidases or deubiquitinating enzymes (DUBs). This group of enzymes is collectively responsible for maintaining adequate pools of free ubiquitin and regulating the ubiquitination status of cellular proteins. The class of DUBs referred to as the ubiquitin-specific proteases (USP) family functions endoproteolytically to cleave Ub chains from a wide range of protein substrates. USP2a deubiquitinates fatty acid synthase (FASN) which has recently been identified as an emerging oncology target. To identify inhibitors of USP2a a cell-free assay was employed. This assay measures cleavage of a profluorescent substrate (Ub-Rhodamine 110; Boston Biochem Cat#: U-555) by USP2a. The assay gives a fluorescent read-out at excitation/emission wavelengths of 485/531. The USP2a enzyme was provided by Progenra, Inc. licensed for sale by LifeSensors, Inc.
NCGC Assay Protocol: The assay buffer, prepared fresh at the day of the assay, contains 20mM Tris-HCl pH 8.0, 2mM CaCl2, 2mM beta-Mercaptoethanol, 0.05% CHAPS. 3uL of 10 nM (5 nM final) USP2a, was dispensed into a medium-binding black solid Kalypsys 1,536 well plate using the Kalypsys dispenser. The assay plate was then pinned with 23nL compounds in DMSO with a Kalypsys pintool in columns 5-48 (0.3% final DMSO concentration). The negative control was buffer/DMSO only in column 3. The assay plate is incubated at RT for 30min. Subsequently, 3uL of 300 nM Ub-Rhod110 (150 nM final) was dispensed into the plate using a Kalypsys dispenser. Plates were read after every minute for 7 min on a ViewLux (Perkin Elmer) plate reader using the following wavelengths: Ex 485nm /Em 531nm. Data were normalized to the AC100 inhibition (buffer alone). Concentration-response curves were fitted to the normalized data and the concentration-response curves were then classified based on curve quality (r2), response magnitude and degree of measured activity. The time zero reading was used to flag fluorescence artifacts.
Regarding `C=CCNCCOCCOc1ccccc1-c1ccccc1`, the “activity change, negative = inhibition” value is -6.42%.

Turning to `COCCn1nnnc1CN(CCc1ccccc1)Cc1cc2ccc(C)cc2[nH]c1=O`, the “activity change, negative = inhibition” value is -6.85%. Still for that read-out and setting: the value for `O=C(COc1ccccc1)NCc1nnc(SCC(=O)Nc2nccs2)n1-c1ccccc1` was 6.68%; that for `CC1CCN(CC(O)COc2cccc(F)c2)CC1` (stereo not given) was -2.9%. Same read-out and setting: the value for `CCCCCc1ccc(OCCOCCn2c[n+](C)c3ccccc32)c(CCCCC)c1` was -4.31%; that for `O=C1CC(Nc2ccc(N3CCOCC3)cc2)C(=O)N1c1cccc(C(F)(F)F)c1` (stereo not given) was -18.5%. As to `CCOC(=O)N1CCN(C(=O)CN(c2cccc(C)c2)S(=O)(=O)c2ccccc2)CC1`, the “activity change, negative = inhibition” value is 2.09%. Same read-out and setting: the value for `COc1ccc(OCC(=O)NCCNC(=O)c2cccnc2)cc1` was 10.5%; that for `Cc1ccc(S(=O)(=O)Nc2ccc(N3CCOCC3)cc2)cc1` was -7.65%. On the same count and under the same terms, the value for `Cn1c(C(=O)NCCCN2CCN(c3ccccc3F)CC2)cc2c(=O)n(C)c3ccccc3c21` was -27.2%; that for `CC(C)(C)OC(=O)C[C@H]1C/C=C\C[C@H](CC(=O)N(CCO)Cc2ccccc2)C(=O)NC[C@H](c2ccccc2)OC1=O` was -3.48%. As to `Cc1nc(NC(C)C)c2cnn(CCc3ccccc3)c2n1`, the “activity change, negative = inhibition” value was -4.79%. Regarding `C#CCOCCOCCOCCNc1nc(N2CCN(C(=O)CCCCCCCCCCNC(=O)[C@@H](CCSC)n3cc(CCO)nn3)CC2)nc(N2CCN(C(=O)CCCCCCCCCCNC(=O)[C@H](CCCN=C(N)N)n3cc(C[C@@H](C)CC)nn3)CC2)n1`, the Potency is 10 µM (active).

For the compound `C=C1c2cccc(O)c2C(=O)C2C(=O)[C@]3(O)C(=O)C(C(N)=O)C(=O)[C@@H](N(C)C)[C@@H]3[C@@H](O)[C@H]12` (stereo not given in full), the Potency is 8.91 µM (active). `COC(=O)C1CCN(C(=O)COC(=O)CC(NC(N)=O)c2ccc(Cl)cc2)CC1` (stereo not given): the “activity change, negative = inhibition” value is -0.127%. For the compound `Cc1cc(-c2csc(NCc3ccccc3)n2)c(C)n1C`, the Potency was 8.91 µM (active). As for `CC(=O)Nc1ccc(NC(=O)[C@@H](NC(=O)c2cccc(C)c2)C(C)C)cc1`, the “activity change, negative = inhibition” value was -2.39%. As for `CC(C)CC(=O)Nc1cccc(-c2nc3ccccc3o2)c1`, the “activity change, negative = inhibition” value is 4.76%.

Consider `O=C(Cc1ccc(S(=O)(=O)N2CCOCC2)s1)NCCC(c1ccccc1)c1ccccc1`, for which the Potency was 10 µM (active). On the same count and under the same terms, as for `N#C/C(=C\c1ccc(O)c(O)c1)C(=O)Nc1cccc2ncccc12`, the figure is 2.24 µM (active). Still for that read-out and setting: the value for `CCC(C)Cn1c(O)cc2nn(-c3nc4ccccc4s3)c(=O)c-2c1C` (stereo not given) was 10 µM (active); that for `C/C(=N/NC(=O)c1cc2ccccc2cc1O)C1C(=O)c2ccccc2C1=O` was 1.78 µM (active).

As for `N#CNC(=Nc1cccc(F)c1)SCc1cccc(F)c1`, the “activity change, negative = inhibition” value is -0.241%. Consider `CCOc1ccccc1C(=O)NC1CC2CCCC(C1)N2C1CC1` (stereo not given), for which the “activity change, negative = inhibition” value was 4.05%.

On to `COc1cccc(-c2csc3nnc(SCC(=O)NCc4cccs4)n23)c1`, for which the “activity change, negative = inhibition” value was -10.5%. On the same count and under the same terms, the value for `Cc1ccc(C=Nc2ccccc2C(N)=O)cc1` was 3.53%. With `Cc1ccc(C(=O)Nc2nnc(CC(=O)N/N=C/c3ccc(O)c(O)c3)s2)cc1`, the Potency was 4.47 µM (active). Consider `Cc1cc(/C=C2\C(=N)N3N=C(c4ccco4)SC3=NC2=O)c(C)n1Cc1ccccc1`, for which the Potency is 7.08 µM (active). With `CCOc1ccccc1C(=O)N[C@H](C(=O)Nc1ccc(OC)c(S(=O)(=O)N2CCOCC2)c1)C(C)C`, the “activity change, negative = inhibition” value was -7.42%.

In the case of `O=C(CSc1ccc(Br)c2cccc(Cl)c12)Nc1ccc(S(=O)(=O)Nc2nccs2)cc1`, the Potency was 3.55 µM (active). Take `O=C(N/C(=C/c1cccnc1)C(=O)N1CCOCC1)c1ccco1`: the “activity change, negative = inhibition” value was -3.6%. Turning to `Nc1ccc(C2=Nc3cccc4cccc(c34)N2)cc1`, the Potency was 12.6 µM (active). Turning to `CC1Cc2ccccc2N1C(=O)Cn1c(=O)oc2cc(S(=O)(=O)NC3CCCC3)ccc21` (stereo not given), the “activity change, negative = inhibition” value is -25.2%. Turning to `CCCCC1CCC(C(=O)Nc2ccc(S(=O)(=O)Nc3nccs3)cc2)CC1` (stereo not given), the Potency was 10 µM (active).

Take `COc1cc(/C=C/[N+](=O)[O-])ccc1OCc1cccc(C(=O)O)c1`: the “activity change, negative = inhibition” value is -20.5%. Regarding `CCCCCCCCCCOC(=O)Cn1c(COc2ccccc2OC)[n+](C)c2ccccc21`, the “activity change, negative = inhibition” value was -13.7%. The same measure, in the same setting: the value for `O=C(CSc1nc2ccccc2s1)NCCCN1CCOCC1` was -12.4%; that for `Cc1ccc2oc(=O)c3cnn(CC(=O)NCCCOC(C)C)c3c2c1` was -7.98%; that for `CCc1nnc(NC(=O)CSc2nccn2-c2cccc(C)c2)s1` was -13.4%. As for `COc1cccc(-n2c(SCc3cc(=O)oc4cc(O)c(O)cc34)nc3ccccc3c2=O)c1`, the Potency was 1.58 µM (active).
